These results are taken from PubChem BioAssay (NCATS).

One assay deals with C33A. The assay can be described thus: Primary qHTS to identify gynecologic anti-cancer compounds using libraries of approved drugs and bioactive compounds (AID 1345084). Further: on the % scale 0 is the no-effect control and ±100 the full control effect; nearly all actives have a fitted effect of over 55% in size. The note with it: Gynecologic cancer cell panel viability, ATPlite luminescence, 48 h; series mostly up to 57.5 µM. In a few lines:
(§1)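 Cytotoxicity screen measuring ATP content by luciferase luminescence. Each compound is applied at five concentrations for 48 h at 37 C with 5% CO2.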

A further assay deals with CASKI. The assay is described as above. The conditions noted are these: Gynecologic cancer cell panel viability, ATPlite luminescence, 48 h; series mostly up to 57.5 µM. In a few lines:
as §1
In general terms: ATP-based viability assays read luminescence as a measure of living cells.

Another assay deals with Es-2. The assay is described as above. The conditions noted are these: Gynecologic cancer cell panel viability, ATPlite luminescence, 48 h; series mostly up to 57.5 µM. In a few lines:
as §1

The subject of the next assay is HeLa. The assay is described as above. The conditions noted are these: Gynecologic cancer cell panel viability, ATPlite luminescence, 48 h; series mostly up to 57.5 µM. In a few lines:
as §1

A further assay deals with Hek293T. The description is as above. The note with it: Gynecologic cancer cell panel viability, ATPlite luminescence, 48 h, control line for the selectivity index; series mostly up to 57.5 µM. In a few lines:
as §1

The next assay concerns JEG-3. Described as above. The conditions noted are these: Gynecologic cancer cell panel viability, ATPlite luminescence, 48 h; series mostly up to 57.5 µM. In outline:
as §1

The next assay has as its system OV90. The assay is described as above. The note with it: Gynecologic cancer cell panel viability, ATPlite luminescence, 48 h; series mostly up to 57.5 µM. In a few lines:
as §1

In the next assay the test system is PA-1. The assay is described as above. The conditions noted are these: Gynecologic cancer cell panel viability, ATPlite luminescence, 48 h; series mostly up to 57.5 µM. In outline: as §1
For a further assay, the system named is SKOV3. Described as above. The note with it: Gynecologic cancer cell panel viability, ATPlite luminescence, 48 h; series mostly up to 57.5 µM. In outline:
as §1

The subject of the next assay is Tov-21-G. Described as above. The note with it: Gynecologic cancer cell panel viability, ATPlite luminescence, 48 h; series mostly up to 57.5 µM. In outline: as §1
Another assay relates to Tov112D. The assay is described as above. The note with it: Gynecologic cancer cell panel viability, ATPlite luminescence, 48 h; series mostly up to 57.5 µM. In a few lines:
as §1

Assay [1] is described as follows: Drug repurposing screens with cells derived from glioblastoma tumor samples (AID 1345199). Further: nearly all actives have a fitted effect of over 40% in size. Further: potency means the concentration at half of the fitted maximal effect. On activity, negative = cell killing: on the % scale 0 is the no-effect control and ±100 the full control effect. The conditions noted are these: GBM patient neurospheres viability, ATP luminescence, 48 h. In a few lines:
(§2)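 Four patient lines of CD133+ GBM neurospheres were screened at several concentrations; hits were retested in those lines plus three slower-growing GBM lines, using 48-hour treatment and ATP-based viability.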

A further assay relates to astro. The assay is described as above. The conditions noted are these: viability, ATP luminescence, 48 h; series mostly up to 45.9 µM. In outline:
as §2

A short description of assay [2]: qHTS assay to identify inhibitors of the type 1 interferon - major histocompatibility complex class I in skeletal muscle: Counter screen cell viability and HiBit confirmation (AID 1347412). Further: potency means the concentration at half of the fitted maximal effect; nearly all actives have a fitted effect of over 60% in size. The note with it: iHSKM muscle cells + IFN-b, HiBiT or CellTiter-Glo, 24 h. In outline:
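Duplicate plates, pinned identically: one read for HiBiT-tagged endogenous HLA-B luminescence, the other for ATP-content viability via CellTiter Glo. Cells were genome-engineered human myoblasts given 4 ng/ml IFN-b; compounds 12-pt, 1:3 from 46 uM final; 24 hr exposure.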
(In general: In qHTS, concentration-response curves come from the screen itself.)

For assay [3], the target named is Nuclear receptor subfamily 1 group I member 2 (Rattus norvegicus) (UniProt Q9R1A7). The assay can be described thus: qHTS assay for small molecule activators of the rat pregnane X receptor (rPXR) signaling pathway (AID 651751; call rule not given here; further: 0% is about no effect). The note with it: rPXR reporter cells, luciferase (One-Glo), 24 h.
Assay [4] in a line: qHTS assay for small molecule activators of the human pregnane X receptor (PXR) signaling pathway (AID 720659; call rule not given here; further: 0% is about no effect).
Where [5] appears, read: at 45.9 µM (top of the series), tumour line B.
Where [6] appears, read: at 45.9 µM (top of the series), tumour line D.
Setting [7] is: at 46 µM (top of the series), tumour line A.
Where [8] appears, read: at 46.1 µM (top of the series), tumour line C.

The structures appear in SMILES notation. “And” between values parts separate entries of the source, which are not always exact repeats. Equal values may be shown once. A number with no mark means an inactive call. Inconclusive results are not listed. The source made the active and inactive calls. Unless noted, the call rests on the fitted dose curve; in most records, active means well fitted curve in the direction sought with a large enough effect; inconclusive means small, poorly fitted or top-dose-only effect, or another doubt; inactive means no such curve, though single readings can be large; an effect the other way counts as inactive or inconclusive.

Sequence of Nuclear receptor subfamily 1 group I member 2 (Rattus norvegicus) (Q9R1A7 whole entry, looked up): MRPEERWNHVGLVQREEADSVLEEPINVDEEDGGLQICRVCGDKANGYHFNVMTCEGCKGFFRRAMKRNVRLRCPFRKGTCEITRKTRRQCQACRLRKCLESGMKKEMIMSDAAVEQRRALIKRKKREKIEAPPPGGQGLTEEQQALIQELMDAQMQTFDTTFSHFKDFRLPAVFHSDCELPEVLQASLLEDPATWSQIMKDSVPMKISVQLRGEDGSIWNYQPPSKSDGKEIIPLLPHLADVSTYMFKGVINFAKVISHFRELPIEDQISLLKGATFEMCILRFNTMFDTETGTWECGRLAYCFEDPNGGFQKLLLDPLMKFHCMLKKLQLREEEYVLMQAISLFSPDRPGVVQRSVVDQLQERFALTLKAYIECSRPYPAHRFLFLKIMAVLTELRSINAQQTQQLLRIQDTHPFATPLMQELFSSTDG

With `C[C@@H](O)[C@H]1C(=O)N2C(C(=O)O)=C(S[C@@H]3CN[C@H](C(=O)N(C)C)C3)[C@H](C)[C@H]12`, the Potency result in the assay on C33A, in the assay on CASKI, in the assay with Es-2, in the assay on HeLa, with Hek293T and in the assay with JEG-3 was “inactive” in each case. Also, the Potency result with OV90, with PA-1, in the assay on SKOV3, in the assay on Tov-21-G, in the assay on Tov112D and in the assay with astro was “inactive” in each case. For the same molecule, the activity, negative = cell killing in assay [1] (setting [5]) is -4.52%; in assay [1] (setting [6]), 4.08%; in [1] (setting [7]), -23.7%; in [1] (setting [8]), -22.4%.
With `CC(=O)CCCCn1c(=O)c2c(ncn2C)n(C)c1=O`, the Potency result with C33A, in the assay on CASKI, in the assay on Es-2, with HeLa, with Hek293T and in the assay with JEG-3 was “inactive” throughout. Moreover, the Potency result in the assay with OV90, in the assay on PA-1, with SKOV3, with Tov-21-G and with Tov112D was “inactive” in each case. The activity, negative = cell killing was -6.47% in assay [1] (at 20 µM (top of the series), tumour line C); 0.116% in assay [1] (at 21.2 µM (top of the series), tumour line B); 1.87% in assay [1] (at 21.2 µM (top of the series), tumour line D); -23.5% in assay [1] (at 21.3 µM (top of the series), tumour line A).
Turning to `COc1ccc(Cc2ccc(NC(N)=O)cc2)cc1-c1cccc(Cl)c1`, the Potency entry with C33A, with CASKI, in the assay on Es-2, in the assay on HeLa, in the assay with Hek293T and in the assay on JEG-3 was “inactive” throughout. The Potency entry in the assay on OV90, in the assay with PA-1, with SKOV3, in the assay on Tov-21-G and in the assay on Tov112D was “inactive” in each case.
As to `O=C(Nc1ccccc1-c1cn2c(CN3CCNCC3)csc2n1)c1cnc2ccccc2n1`, the Potency entry in the assay on C33A, in the assay with CASKI, in the assay on Es-2, with HeLa, with Hek293T and with JEG-3 was “inactive” in each case. For the same molecule, the Potency result with OV90, in the assay with PA-1, in the assay with SKOV3, with Tov-21-G and with Tov112D was “inactive” each time. Further, the Potency is 11.1 µM (active) in [2] (HiBiT) and 15.7 µM (active) in assay [2] (Viability).
Take `O=C(CCN1CCN(C(=O)OCc2cc(Cl)cc(Cl)c2)CC1)c1ccc2[nH]c(=O)oc2c1`: the Potency result with C33A, in the assay with CASKI, in the assay with Es-2, in the assay with HeLa, with Hek293T and with JEG-3 was “inactive” each time. The Potency entry with OV90, in the assay on PA-1, with SKOV3, in the assay with Tov-21-G and with Tov112D was “inactive” in each case.
For `C[N+](C)(C)CCCCCC[N+](C)(C)C`, the Potency result in the assay with C33A, in the assay with CASKI, with Es-2, with HeLa, in the assay with Hek293T and in the assay on JEG-3 was “inactive” each time. The Potency entry with OV90, with PA-1, in the assay with SKOV3, with Tov-21-G and with Tov112D was “inactive” throughout. Moreover, the activity, negative = cell killing was -9.48% in assay [1] (setting [5]), -17.5% in assay [1] (setting [6]), -4.52% in assay [1] (setting [7]) and 8.25% in [1] (setting [8]).
As for `CC(C)(C)c1ccc(C(O)CCCN2CCC(C(O)(c3ccccc3)c3ccccc3)CC2)cc1` (configuration not stated), the Potency entry with C33A, in the assay on CASKI, in the assay on Es-2, in the assay on HeLa, with Hek293T and in the assay with JEG-3 was “inactive” throughout. Moreover, the Potency entry in the assay on OV90, with PA-1, with SKOV3, in the assay with Tov-21-G and with Tov112D was “inactive” each time. Also, in assay [1] (setting [8]), the activity, negative = cell killing is -2.38%. Further, the Potency in [1] (tumour line A) is 5.01 µM (active); in assay [1] (tumour line B), 11.2 µM (active); in [1] (tumour line D), 10 µM (active); in the assay on astro, 35.5 µM (active) and 20 µM (active); in assay [2] (Viability) it was 22.2 µM (active).
On to `CC(C)NCC(O)COc1cccc2[nH]ccc12` (configuration not stated), for which the Potency entry in the assay with C33A, in the assay with CASKI, with Es-2, in the assay with HeLa, with Hek293T and in the assay on JEG-3 was “inactive” throughout. Further, the Potency result in the assay with OV90, in the assay on PA-1, with SKOV3, in the assay with Tov-21-G and in the assay with Tov112D was “inactive” in each case. Besides, the activity, negative = cell killing is -5.39% in [1] (setting [5]), -14.8% in assay [1] (setting [6]), -24.6% in assay [1] (setting [7]) and 1.52% in assay [1] (setting [8]).
With `COc1ccc2cccc(CCNC(C)=O)c2c1`, the Potency result with C33A, with CASKI, with Es-2, with HeLa, in the assay on Hek293T and in the assay with JEG-3 was “inactive” each time. The Potency entry with OV90, in the assay with PA-1, in the assay on SKOV3, with Tov-21-G and with Tov112D was “inactive” in each case.
As to `COc1ccc(C2Sc3ccccc3N(CCN(C)C)C(=O)C2OC(C)=O)cc1` (configuration not stated), the Potency result with C33A, in the assay with CASKI, with Es-2, with HeLa, in the assay with Hek293T and in the assay with JEG-3 was “inactive” throughout. Besides, the Potency entry in the assay with OV90, in the assay on PA-1, with Tov-21-G and in the assay on Tov112D was “inactive” in each case.
For the molecule `CC(=O)Oc1cc2c(s1)CCN(C(C(=O)C1CC1)c1ccccc1F)C2` (configuration not stated), the Potency result in the assay on C33A, in the assay with CASKI, in the assay on Es-2, in the assay on HeLa, in the assay on Hek293T and with JEG-3 was “inactive” each time. In addition, the Potency entry in the assay with OV90, in the assay with PA-1, in the assay with SKOV3, with Tov-21-G, with Tov112D and in the assay on astro was “inactive” in each case. Further, the activity, negative = cell killing was 4.77% in [1] (setting [5]), -7.3% in assay [1] (setting [6]) and -27.4% in assay [1] (setting [7]).
On to `O=C(NC1CCOCC1)c1ccc(-c2cc(-c3cn[nH]c3-c3ccccn3)ccn2)cc1`, for which the Potency result in the assay with C33A, in the assay with CASKI, in the assay on Es-2, with HeLa, with Hek293T and in the assay with JEG-3 was “inactive” throughout. In addition, the Potency result with OV90, in the assay with PA-1, with SKOV3, in the assay with Tov-21-G and with Tov112D was “inactive” throughout.
On to `CS(=O)(=O)N(Cc1ccco1)CC(O)Cn1c2ccccc2c2ccccc21` (configuration not stated), for which the Potency result with C33A, with CASKI, in the assay on Es-2, in the assay with HeLa, in the assay on Hek293T and in the assay on JEG-3 was “inactive” each time. The Potency result with OV90, in the assay with PA-1, in the assay with SKOV3, in the assay with Tov-21-G and with Tov112D was “inactive” throughout.
For `O=C(O)Cc1cccc2ccccc12`, the Potency result in the assay with C33A, in the assay on CASKI, in the assay with Es-2, in the assay on HeLa, in the assay with Hek293T and in the assay with JEG-3 was “inactive” in each case. Moreover, the Potency result in the assay on OV90, in the assay on PA-1, in the assay on SKOV3, with Tov-21-G and with Tov112D was “inactive” in each case. Further, the activity, negative = cell killing in assay [1] (setting [5]) is -11.6%; in [1] (setting [6]), 18.7%; in [1] (setting [7]), -19.6%; in [1] (setting [8]), -6.29%; in assay [1] (at 91.6 µM (top of the series), tumour line A), -29.8%; in assay [1] (at 91.6 µM (top of the series), tumour line B) it was 9.54%. The activity, negative = cell killing is -15.1% in [1] (at 91.6 µM (top of the series), tumour line D) and 10.5% in assay [1] (at 99.2 µM (top of the series), tumour line C). Moreover, the max response in assay [3] was -1.12% and -1.15%. In addition, in assay [4], the outcome was inactive.
